Common to all, as to assay: DAPPL (digital affinity profiling via proximity ligation, sequencing); 10 mM Tris-HCl pH 7.5, 50 mM NaCl, 1 mM DTT, 4% glycerol, room temperature, 30 min; GST-TFs on glutathione beads, 16-mer random dsDNA library, 0.1% formaldehyde crosslink after washing; high values mean tight binding
The target of one experiment is T1, FEV (Homo sapiens, UniProt Q99581 1-238).
T1 sequence: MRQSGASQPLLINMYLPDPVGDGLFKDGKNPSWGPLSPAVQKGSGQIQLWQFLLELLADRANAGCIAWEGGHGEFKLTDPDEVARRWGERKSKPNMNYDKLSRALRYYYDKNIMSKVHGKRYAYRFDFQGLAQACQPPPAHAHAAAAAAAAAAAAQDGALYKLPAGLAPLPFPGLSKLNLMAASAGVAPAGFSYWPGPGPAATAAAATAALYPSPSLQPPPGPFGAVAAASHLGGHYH
The note with it: protein: recombinant; tags: N-terminal GST; dsDNA, one strand shown. The method in brief: (§1)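 In yeast, human transcription factors were expressed with a GST fusion, then pulled down on glutathione beads and given DNA barcodes. Pooled with a tag-only sample, they were exposed to 200 nmole of a 16-mer random double-stranded DNA library (Tris/NaCl/DTT/glycerol buffer, room temperature, 30 min), washed, crosslinked with 0.1% formaldehyde, proximity-ligated using BsaI/T4 ligase for 1 h at 37 °C, PCR-amplified and read on an Illumina NextSeq500. Each hexamer's frequency of reads for a factor, divided by the matching frequency for the tag-only sample, gives the binding signal.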

Another experiment has as its target ETV5 (Homo sapiens, UniProt P41161 1-510). As to conditions: protein: recombinant; tags: N-terminal GST; dsDNA, one strand shown. The method in brief:
as §1

The target of the next experiment is HSF1 (Homo sapiens, UniProt Q00613 1-529). The note with it: protein: recombinant; tags: N-terminal GST; chain copies: 3; dsDNA, one strand shown. In outline:
as §1

Another experiment addresses T2, SPIC (Homo sapiens, UniProt Q8N5J4 1-248).
T2 sequence: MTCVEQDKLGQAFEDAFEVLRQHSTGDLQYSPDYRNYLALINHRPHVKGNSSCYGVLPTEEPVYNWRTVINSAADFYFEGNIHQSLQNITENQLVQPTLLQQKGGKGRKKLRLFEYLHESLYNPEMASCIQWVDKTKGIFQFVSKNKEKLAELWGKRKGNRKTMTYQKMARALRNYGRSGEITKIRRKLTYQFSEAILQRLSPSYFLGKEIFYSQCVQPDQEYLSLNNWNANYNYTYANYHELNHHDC
The note with it: protein: recombinant; tags: N-terminal GST; dsDNA, one strand shown. The method in brief:
as §1

In a further experiment the target is ELF4 (Homo sapiens, UniProt Q99607 1-663). The note with it: protein: recombinant; tags: N-terminal GST; dsDNA, one strand shown. The method in brief:
as §1

In the next experiment the target is T3, ELK4 (Homo sapiens, UniProt P28324-2 1-405).
T3 sequence: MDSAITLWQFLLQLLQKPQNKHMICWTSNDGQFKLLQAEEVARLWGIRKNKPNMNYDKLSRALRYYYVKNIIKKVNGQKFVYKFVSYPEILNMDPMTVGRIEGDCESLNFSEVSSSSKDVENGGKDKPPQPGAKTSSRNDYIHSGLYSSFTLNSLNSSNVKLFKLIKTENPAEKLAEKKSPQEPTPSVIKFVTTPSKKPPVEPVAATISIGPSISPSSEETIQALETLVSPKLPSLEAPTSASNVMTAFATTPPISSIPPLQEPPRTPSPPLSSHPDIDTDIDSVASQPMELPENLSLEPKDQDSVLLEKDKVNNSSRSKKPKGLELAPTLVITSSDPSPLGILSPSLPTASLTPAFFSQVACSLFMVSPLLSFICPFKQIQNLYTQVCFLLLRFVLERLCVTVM
The note with it: protein: recombinant; tags: N-terminal GST; dsDNA, one strand shown. The method in brief: as §1

The target in a further experiment is T4, ETV2 (Homo sapiens, UniProt O00321 1-342).
T4 sequence: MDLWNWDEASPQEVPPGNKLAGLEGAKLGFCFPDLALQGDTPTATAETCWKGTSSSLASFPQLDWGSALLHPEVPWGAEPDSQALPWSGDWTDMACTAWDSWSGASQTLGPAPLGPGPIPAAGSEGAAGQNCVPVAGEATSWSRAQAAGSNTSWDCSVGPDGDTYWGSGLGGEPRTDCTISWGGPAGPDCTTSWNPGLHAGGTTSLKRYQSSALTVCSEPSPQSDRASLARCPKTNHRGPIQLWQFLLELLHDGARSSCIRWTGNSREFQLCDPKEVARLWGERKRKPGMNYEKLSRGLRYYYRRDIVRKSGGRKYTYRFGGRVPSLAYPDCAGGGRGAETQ
As to conditions: protein: recombinant; tags: N-terminal GST; dsDNA, one strand shown. In outline: as §1

The target of a further experiment is T5, ELF3 (Homo sapiens, UniProt P78545 1-371).
T5 sequence: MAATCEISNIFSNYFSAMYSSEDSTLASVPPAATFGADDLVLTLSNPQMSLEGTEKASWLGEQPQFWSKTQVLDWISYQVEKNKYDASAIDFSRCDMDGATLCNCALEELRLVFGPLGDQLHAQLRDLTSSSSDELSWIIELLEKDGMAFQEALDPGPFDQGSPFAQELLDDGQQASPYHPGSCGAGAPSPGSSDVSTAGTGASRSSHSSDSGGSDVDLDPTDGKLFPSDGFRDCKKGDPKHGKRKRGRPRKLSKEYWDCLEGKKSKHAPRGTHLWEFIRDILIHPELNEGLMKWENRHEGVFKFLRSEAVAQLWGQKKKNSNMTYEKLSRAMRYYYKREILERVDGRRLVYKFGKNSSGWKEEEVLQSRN
As to conditions: protein: recombinant; tags: N-terminal GST; dsDNA, one strand shown. In outline: as §1

In a further experiment the target is CRX (Homo sapiens, UniProt O43186 1-299). The note with it: protein: recombinant; tags: N-terminal GST; dsDNA, one strand shown. In outline:
as §1

The target in another experiment is ETV1 (Homo sapiens, UniProt P50549 1-477). As to conditions: protein: recombinant; tags: N-terminal GST; dsDNA, one strand shown. In outline: as §1
Chain of ETV1 (P50549 whole entry): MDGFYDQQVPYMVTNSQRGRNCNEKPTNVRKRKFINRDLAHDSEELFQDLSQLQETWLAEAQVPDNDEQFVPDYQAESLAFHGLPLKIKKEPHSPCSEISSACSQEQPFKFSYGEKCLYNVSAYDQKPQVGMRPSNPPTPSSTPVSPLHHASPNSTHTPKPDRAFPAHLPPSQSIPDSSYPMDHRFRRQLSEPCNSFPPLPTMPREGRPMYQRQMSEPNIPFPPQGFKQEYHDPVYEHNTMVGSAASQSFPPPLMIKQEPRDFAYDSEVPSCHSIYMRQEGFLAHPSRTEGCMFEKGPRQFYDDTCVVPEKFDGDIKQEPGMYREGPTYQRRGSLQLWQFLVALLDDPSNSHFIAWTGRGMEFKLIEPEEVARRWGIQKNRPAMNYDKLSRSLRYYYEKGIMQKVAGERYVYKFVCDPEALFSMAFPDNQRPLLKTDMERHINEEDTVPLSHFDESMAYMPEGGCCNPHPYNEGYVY

Chain of HSF1 (Q00613 whole entry): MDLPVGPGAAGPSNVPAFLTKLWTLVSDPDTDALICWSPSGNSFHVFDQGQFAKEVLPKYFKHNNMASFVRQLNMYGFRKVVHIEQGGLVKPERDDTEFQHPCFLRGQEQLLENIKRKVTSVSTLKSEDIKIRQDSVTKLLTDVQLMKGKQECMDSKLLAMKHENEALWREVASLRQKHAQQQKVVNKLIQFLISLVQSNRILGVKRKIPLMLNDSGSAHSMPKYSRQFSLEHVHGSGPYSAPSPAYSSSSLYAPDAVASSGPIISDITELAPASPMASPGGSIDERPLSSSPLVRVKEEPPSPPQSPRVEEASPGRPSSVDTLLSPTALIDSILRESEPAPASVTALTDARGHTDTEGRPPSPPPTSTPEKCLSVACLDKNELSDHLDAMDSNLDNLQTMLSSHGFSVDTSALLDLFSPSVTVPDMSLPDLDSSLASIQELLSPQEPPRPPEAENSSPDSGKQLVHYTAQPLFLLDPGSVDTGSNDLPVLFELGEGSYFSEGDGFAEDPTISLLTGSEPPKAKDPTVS
Chain of CRX (O43186 whole entry): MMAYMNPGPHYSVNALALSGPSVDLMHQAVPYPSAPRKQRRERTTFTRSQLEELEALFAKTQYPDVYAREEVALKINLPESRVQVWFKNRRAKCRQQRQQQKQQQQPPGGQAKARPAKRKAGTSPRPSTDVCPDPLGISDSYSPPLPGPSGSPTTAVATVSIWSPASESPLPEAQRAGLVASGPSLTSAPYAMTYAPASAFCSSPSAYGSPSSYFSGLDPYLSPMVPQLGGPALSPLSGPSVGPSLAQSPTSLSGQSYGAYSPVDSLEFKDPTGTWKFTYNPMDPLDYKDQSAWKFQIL
Chain of ETV5 (P41161 whole entry): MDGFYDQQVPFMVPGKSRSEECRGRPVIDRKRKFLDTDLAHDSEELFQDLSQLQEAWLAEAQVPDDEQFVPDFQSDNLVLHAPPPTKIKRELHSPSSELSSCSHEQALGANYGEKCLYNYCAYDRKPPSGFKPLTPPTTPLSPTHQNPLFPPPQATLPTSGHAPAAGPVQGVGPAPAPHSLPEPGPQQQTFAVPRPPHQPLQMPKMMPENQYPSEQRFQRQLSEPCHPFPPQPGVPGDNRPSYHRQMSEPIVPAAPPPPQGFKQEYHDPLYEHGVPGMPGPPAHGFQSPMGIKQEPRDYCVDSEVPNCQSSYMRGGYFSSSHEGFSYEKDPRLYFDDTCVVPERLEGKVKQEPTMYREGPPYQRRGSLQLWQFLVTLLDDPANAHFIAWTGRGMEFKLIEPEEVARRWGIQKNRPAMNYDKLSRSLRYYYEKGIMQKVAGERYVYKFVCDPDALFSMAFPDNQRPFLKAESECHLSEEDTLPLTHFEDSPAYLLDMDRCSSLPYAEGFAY
Chain of ELF4 (Q99607 whole entry): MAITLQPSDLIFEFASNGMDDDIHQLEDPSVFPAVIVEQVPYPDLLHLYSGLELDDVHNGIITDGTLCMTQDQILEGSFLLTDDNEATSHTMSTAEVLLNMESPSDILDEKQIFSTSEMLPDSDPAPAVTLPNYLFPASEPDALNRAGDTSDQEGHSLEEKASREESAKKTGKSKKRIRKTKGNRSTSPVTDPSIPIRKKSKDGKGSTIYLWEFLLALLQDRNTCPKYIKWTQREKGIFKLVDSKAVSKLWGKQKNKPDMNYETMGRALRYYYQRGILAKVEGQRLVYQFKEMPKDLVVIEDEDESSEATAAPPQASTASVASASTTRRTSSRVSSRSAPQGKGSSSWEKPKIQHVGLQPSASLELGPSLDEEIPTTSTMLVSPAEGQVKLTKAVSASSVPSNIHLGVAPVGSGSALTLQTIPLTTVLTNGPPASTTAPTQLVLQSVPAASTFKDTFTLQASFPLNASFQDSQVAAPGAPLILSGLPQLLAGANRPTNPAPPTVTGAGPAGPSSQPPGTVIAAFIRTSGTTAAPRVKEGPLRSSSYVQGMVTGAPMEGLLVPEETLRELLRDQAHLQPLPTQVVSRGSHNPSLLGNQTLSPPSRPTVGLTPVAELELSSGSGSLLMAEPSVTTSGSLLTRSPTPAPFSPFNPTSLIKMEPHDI

Turning to TAAACA, the binding signal is 1.18 fold enrichment (6-mer frequency, TF over GST control) with FEV; 1.24 fold enrichment (6-mer frequency, TF over GST control) in the experiment with ETV5; 1.29 fold enrichment (6-mer frequency, TF over GST control) with HSF1; 1.29 fold enrichment (6-mer frequency, TF over GST control) in the experiment with SPIC; 1.26 fold enrichment (6-mer frequency, TF over GST control) with ELF4; 1.37 fold enrichment (6-mer frequency, TF over GST control) with ELK4. For the same sequence, the binding signal was 1.22 fold enrichment (6-mer frequency, TF over GST control) with ETV2; 1.28 fold enrichment (6-mer frequency, TF over GST control) with ELF3; 1.53 fold enrichment (6-mer frequency, TF over GST control) with CRX; 1.2 fold enrichment (6-mer frequency, TF over GST control) in the experiment with ETV1.

The record behind these values is publication PMC7862700, “An all-to-all approach to the identification of sequence-specific readers for epigenetic DNA modifications on cytosine”.
